Columns and labels:
Assay in all cases: PBM binding z-score (relative to random genomic background probes); higher = stronger binding; sequences stand for … in GC…GCGATTGACAGCGTAGAATGAAGG
[1] = system: FXR:RXRa (NR concentration 270 nM, RXRa partner concentration 90 nM)
How it was run: (§1)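 For binding z-scores, the reference was random background probes on custom Agilent 4×180K protein-binding microarrays. These arrays were incubated 1 h with ligand-free nuclear receptor dimers in PBS pH 7.4, 2% milk, 0.02% Triton X-100, 1 mM DTT, 0.2 mg/mL BSA and 0.4 mg/ml salmon testes DNA. Fluorescence was scanned after antibody detection of each partner (one per run) and regression-normalized.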

[2] = system: LXRa:RXRa (NR concentration 270 nM, RXRa partner concentration 90 nM)
How it was run: as §1

[3] = system: LXRa homodimer (NR concentration 270 nM)
How it was run: as §1

[4] = system: LXRb:RXRa (NR concentration 270 nM, RXRa partner concentration 90 nM)
How it was run: as §1

[5] = system: LXRb homodimer (NR concentration 270 nM)
How it was run: as §1

[6] = system: PPARa:RXRa (NR concentration 270 nM, RXRa partner concentration 90 nM)
How it was run: as §1

[7] = system: PPARg:RXRa (NR concentration 180 nM, RXRa partner concentration 90 nM)
How it was run: as §1

[8] = system: PPARg:RXRa 270nM:90nM, anti-RXR (NR concentration 270 nM, RXRa partner concentration 90 nM)
How it was run: as §1

[9] = system: PPARg:RXRa 30nM:10nM, anti-RXR (NR concentration 30 nM, RXRa partner concentration 10 nM)
How it was run: as §1

[10] = system: PPARg:RXRa 90nM:30nM, anti-RXR (NR concentration 90 nM, RXRa partner concentration 30 nM)
How it was run: as §1

[11] = system: PPARg:RXRa DBDmut IVT, anti-RXR (DBD mutation: RXRa K156A/R161A, NR concentration 270 nM, RXRa partner concentration 90 nM)
How it was run: as §1

[12] = system: PPARg:RXRa IVT, anti-PPARg (NR concentration 270 nM, RXRa partner concentration 90 nM)
How it was run: as §1

[13] = system: PPARg DBDmut:RXRa IVT, anti-PPARg (DBD mutation: PPARg1 K132A/R137A, NR concentration 270 nM, RXRa partner concentration 90 nM)
How it was run: as §1

[14] = system: PPARg DBDmut IVT, anti-PPARg (DBD mutation: PPARg1 K132A/R137A, NR concentration 270 nM)
How it was run: as §1

[15] = system: PPARg homodimer (NR concentration 180 nM)
How it was run: as §1

[16] = system: PXR:RXRa (NR concentration 270 nM, RXRa partner concentration 90 nM)
How it was run: as §1

[17] = system: PXR homodimer (NR concentration 270 nM)
How it was run: as §1

[18] = system: RARa:RXR (NR concentration 270 nM, RXRa partner concentration 90 nM)
How it was run: as §1

[19] = system: RARa homodimer (NR concentration 270 nM)
How it was run: as §1

[20] = system: RARb:RXRa (NR concentration 270 nM, RXRa partner concentration 90 nM)
How it was run: as §1

| Sequence | PBM binding z-score [1] | PBM binding z-score [2] | PBM binding z-score [3] | PBM binding z-score [4] | PBM binding z-score [5] | PBM binding z-score [6] | PBM binding z-score [7] | PBM binding z-score [8] | PBM binding z-score [9] | PBM binding z-score [10] | PBM binding z-score [11] | PBM binding z-score [12] | PBM binding z-score [13] | PBM binding z-score [14] | PBM binding z-score [15] | PBM binding z-score [16] | PBM binding z-score [17] | PBM binding z-score [18] | PBM binding z-score [19] | PBM binding z-score [20] |
| --- | --- | --- | --- | --- | --- | --- | --- | --- | --- | --- | --- | --- | --- | --- | --- | --- | --- | --- | --- | --- |
| TCTTGTAGATCAACAGGGGGTTAAGAAAGATCGA | 1.48 | 2.69 | 0.266 | 3.75 | 8.09 | 2.75 | 0.692 | 2.99 | 3.73 | 3.26 | 2.83 | 3.29 | 5.31 | 7.46 | 1.07 | 2.5 | 0.467 | 2.42 | 0.939 | 1.71 |
| GCCCGGAGGACAAGGTCAGAGCTTTGTCCGTAGA | 1.63 | 1.41 | -0.287 | 1.05 | -1.25 | 1.98 | -0.107 | 0.592 | -0.793 | -0.158 | -0.658 | 0.093 | -1.17 | -2.1 | 0.821 | 1.56 | -0.306 | 2.17 | -1.21 | 3.16 |
| TCTAGTTGGTCACGGACGTCACACACGACGGGTA | 0.24 | 0.203 | -0.153 | 0.406 | 0.211 | 0.764 | 1.24 | 1.59 | 2.77 | 1.95 | 2.14 | 1.94 | 1.1 | 1.25 | 0.55 | 0.245 | 0.184 | 0.485 | 0.469 | 1.57 |
| TTACCAAGGTAAAGGTCGTTGATCCCTCTGTAGA | 3.54 | 3.56 | 0.635 | 2.91 | -0.332 | 4.13 | 6.84 | 7.33 | 5.9 | 7.74 | 0.8 | 3.8 | 1.13 | 0.564 | 1.72 | 2.59 | 0.148 | 2.98 | -0.24 | 2.14 |
| TTATCAAGGTGAAGGTCGTTGATCCCTCTGTAGA | 2.51 | 1.93 | 0.076 | 1.75 | -0.0841 | 3.01 | 2.92 | 3.88 | 2.1 | 3.49 | 2.89 | 3.99 | 1.51 | 0.341 | 1.18 | 1.66 | 0.515 | 2.18 | -0.235 | 2.21 |
| GCATATAGGTAATACAAGGTGAAAATCCGATTGT | 0.325 | 1.44 | 0.125 | 0.602 | -0.207 | 1.5 | 1.55 | 1.09 | 0.599 | 0.773 | 3.55 | 3.21 | 0.778 | 0.777 | 0.494 | 0.273 | 0.142 | 1.85 | 0.843 | 0.306 |
| TCTCGGAGGACACGAAGGTCAGAGATTTCCAGAG | 1.38 | 0.932 | 0.277 | 1.25 | -0.387 | 1.83 | 0.75 | 1.93 | 2.37 | 2.23 | 1.66 | 1.24 | -0.127 | -0.972 | 1.21 | 1.86 | 1.02 | 2.11 | -0.144 | 3.4 |
| CGTCTAAGGTCAATGCTAGGTCAGTGAAAGCATT | 7.02 | 5.82 | 2.56 | 4.58 | 1.34 | 5.36 | 4.53 | 5.68 | 1.9 | 4.12 | 3.81 | 4 | -0.172 | -0.413 | 4.57 | 4.95 | 1.41 | 6.06 | 0.698 | 5.35 |
| TCCTGTAGATCAAAGGTTAAGAAAGCCGAAGCCT | 1.59 | 2.18 | -0.208 | 2.2 | -0.193 | 4.17 | 7.57 | 7.55 | 8.09 | 8.13 | 1.82 | 3.04 | -0.37 | 0.441 | 1.34 | 1.72 | -0.679 | 2.85 | -0.272 | 1.78 |
| TCTGCTAGCTCAGTTGGTCAGCTAACGAGCTGCC | -1.44 | -1.29 | -1.01 | -1.04 | -0.714 | -0.45 | -1.22 | 0.0147 | 0.674 | 0.449 | 0.435 | 0.0097 | -0.882 | -0.216 | -1.73 | -0.874 | -1.69 | -0.998 | -2.24 | -0.575 |
| GATACAGGGTCAGGTAGAGGCCAGAGTATGGAAA | 4.61 | 2.74 | -0.128 | 2.58 | -0.154 | 4.6 | 3.75 | 3.23 | 0.959 | 2.07 | 0.739 | 2.45 | 0.9 | 0.631 | 2.28 | 2.96 | 0.741 | 3.47 | 1.29 | 4 |
| GGAACGAGGGCAAAGTGGATAGCATCTGTCGACG | 0.8 | 0.482 | -0.564 | 0.23 | -0.66 | 2.86 | 4.34 | 5.37 | 3.71 | 5.67 | 3.95 | 3.72 | 0.652 | 0.661 | 1.42 | 0.489 | 0.241 | 0.674 | -0.182 | 2.27 |
| AGAATGAGGTTATACGTACATCAGGGAAGAAAGT | 2.3 | 2.05 | 0.00405 | 1.58 | 0.14 | 3.24 | 2.46 | 2.42 | 0.777 | 1.66 | 2.47 | 2.41 | 1.28 | 1.19 | 0.736 | 1.28 | 0.643 | 1.82 | 0.483 | 1.5 |
| TCTTGTAGATCAACAGGAGGTTAAAAAAGATCGA | 0.243 | 2 | 0.321 | 1.34 | -0.17 | 1.54 | 0.116 | 1.59 | 2.66 | 2.31 | 1.2 | 0.996 | 0.773 | 1.21 | -0.0647 | 0.969 | -0.197 | 0.92 | 0.296 | 0.47 |
